Results reported in PubChem BioAssay AID1347165 (National Center for Advancing Translational Sciences (NCATS), 2019).
Hit rate of the full screen: of about 220,000 compounds, about 5,700 (2.6%) were called active. Another 18% or so got no clear call; they are omitted. Calls follow the shape of the dose curve; as a rule, active = well fitted inhibition curve with a large enough effect; inconclusive = small, poorly fitted or top-dose-only effect; inactive = no such curve, though single readings can be large or run the other way. For the sample, actives were picked, then their nearest neighbours and some compounds at random.

What follows are compounds tested against Lysine-specific demethylase 5B (Homo sapiens) (UniProt Q9UGL1) (assay: Primary screen for KDM5B Histone Demethylases FDH-coupled qHTS). Conditions: FDH-coupled NADH fluorescence (FDH is formaldehyde dehydrogenase); series mostly up to 57.7 µM; activity change, negative = inhibition: at the top concentration.
Procedure, shortened: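 qHTS format, multiple compound concentrations. Buffer 50 mM HEPES pH 7.5/0.01% Tween-20; 200 nM KDM5BΔAP final; 10 min compound preincubation; substrate-mix levels 12.5 µM peptide, 25 µM α-KG, 0.25 mM NAD⁺; 30 min RT; ΔRFU.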
Also: nearly all actives have a fitted effect of over 70% in size.
For activity change, negative = inhibition in this document: 0% is about no effect.
Potency is read from the fitted curve at half-maximal effect.

Lysine-specific demethylase 5B (Homo sapiens), sequence (Q9UGL1 whole entry, looked up): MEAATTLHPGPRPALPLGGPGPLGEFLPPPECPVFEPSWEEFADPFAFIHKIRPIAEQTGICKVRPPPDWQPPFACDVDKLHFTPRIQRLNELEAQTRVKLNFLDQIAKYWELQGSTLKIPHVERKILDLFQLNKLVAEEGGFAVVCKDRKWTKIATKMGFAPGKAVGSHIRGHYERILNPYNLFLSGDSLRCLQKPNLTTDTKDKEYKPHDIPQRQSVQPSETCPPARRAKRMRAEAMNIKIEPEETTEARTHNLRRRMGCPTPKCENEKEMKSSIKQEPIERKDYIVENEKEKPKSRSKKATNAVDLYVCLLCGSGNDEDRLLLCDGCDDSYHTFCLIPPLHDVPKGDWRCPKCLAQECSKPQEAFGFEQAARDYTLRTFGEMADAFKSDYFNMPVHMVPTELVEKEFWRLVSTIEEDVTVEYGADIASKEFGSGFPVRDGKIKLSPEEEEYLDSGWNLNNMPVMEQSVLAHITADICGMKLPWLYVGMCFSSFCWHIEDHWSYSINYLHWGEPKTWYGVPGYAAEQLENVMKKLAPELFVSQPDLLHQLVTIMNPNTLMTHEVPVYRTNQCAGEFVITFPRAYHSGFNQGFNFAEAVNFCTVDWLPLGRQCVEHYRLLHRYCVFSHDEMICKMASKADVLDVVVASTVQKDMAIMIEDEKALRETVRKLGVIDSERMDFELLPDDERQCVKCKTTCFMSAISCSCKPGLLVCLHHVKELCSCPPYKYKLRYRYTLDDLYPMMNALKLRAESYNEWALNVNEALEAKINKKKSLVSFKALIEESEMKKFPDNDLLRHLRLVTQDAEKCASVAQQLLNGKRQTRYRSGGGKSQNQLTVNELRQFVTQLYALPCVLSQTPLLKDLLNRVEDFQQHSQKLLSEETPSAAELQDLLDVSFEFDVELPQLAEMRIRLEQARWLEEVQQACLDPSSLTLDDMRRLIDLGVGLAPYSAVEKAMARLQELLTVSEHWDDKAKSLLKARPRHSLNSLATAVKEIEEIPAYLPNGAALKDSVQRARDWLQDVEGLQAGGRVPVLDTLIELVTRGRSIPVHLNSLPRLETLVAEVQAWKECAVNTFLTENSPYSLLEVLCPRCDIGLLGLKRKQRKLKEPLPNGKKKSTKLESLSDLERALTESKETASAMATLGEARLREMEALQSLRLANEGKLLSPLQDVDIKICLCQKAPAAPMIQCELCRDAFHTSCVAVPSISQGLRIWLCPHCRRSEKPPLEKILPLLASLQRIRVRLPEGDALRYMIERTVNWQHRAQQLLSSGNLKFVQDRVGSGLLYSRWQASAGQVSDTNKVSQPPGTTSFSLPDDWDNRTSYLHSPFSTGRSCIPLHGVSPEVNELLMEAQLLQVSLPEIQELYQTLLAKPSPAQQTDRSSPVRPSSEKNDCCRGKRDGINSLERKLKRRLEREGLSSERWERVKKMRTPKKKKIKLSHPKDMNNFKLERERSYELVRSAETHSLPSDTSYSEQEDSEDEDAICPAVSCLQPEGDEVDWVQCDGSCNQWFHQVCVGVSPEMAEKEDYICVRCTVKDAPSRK

Activity change, negative = inhibition, inactive:
COCCC(=O)NCC1Cn2cccc2C(=O)N1Cc1ccccc1 (stereo not given) -21.7%
Cc1nc(-c2ccccc2)n(CC(=O)NCc2ccc(F)cc2)c(=O)c1CCO -0.625%
COc1ccc(CNc2nc(-c3ccc(Cl)cc3)nn2S(=O)(=O)c2ccc(C)cc2)cc1 3.11%
COc1ccc(S(=O)(=O)N2CCC(C)CC2)c2cccnc12 12.9%
COc1cc(C(=O)OC2CCCCC2=O)ccc1OCc1ccccc1Cl (stereo not given) -12.3%
O=C(N[C@@H]1CN(c2ccncn2)C[C@H]1CO)C1CCCC1 12%
O=[N+]([O-])c1cccc2nc(/C=C/c3ccc(C(F)(F)F)cc3)ccc12 -0.0445%
CC(C)(C)C(=O)N1CC[C@@H](CC(=O)O)[C@@H](CCN2CCN(c3cccc(C(F)(F)F)c3)CC2)C1 19%
O=C1CCN(C(=O)C2CCN(C(=O)CCCc3ccccc3)CC2)CCCCCCN1 -22.1%
OCCCSc1nnc(-c2c[nH]c3ccccc23)n1C1CC1 -11.7%
COc1ccccc1C(=O)N1CCC2(CC1)C(=O)Nc1ccccc12 6.29% [at 149 µM]
NC(=O)c1ccc(NC(=O)C2(Cc3nc4ccccc4s3)CCCCC2)cc1 -20.3%
COc1ccccc1C(=O)N1CCC2(CCC(=O)N(Cc3ccccc3)CC2)CC1 24.3%
Cc1cc(C(=O)NCCc2ccc(Cl)cc2)c(C)o1 -33.8%
CC(=O)N1CCN(C(=O)CCC(=O)N2CCC(c3noc4cc(F)ccc34)CC2)CC1 12.5%
O=S(=O)(c1ccc(Cl)cc1)c1nc(-c2ccco2)oc1N1CCCCC1 -11.1%
Cc1cccc(C(=O)N2CCC(OC3CCN(Cc4ccccc4)CC3)CC2)c1 13.2%
Cc1cc(NC(=O)CCSc2nnc3c(Cl)cc(C(F)(F)F)cn23)no1 -3.18%
CCCOCCCNC(=O)c1c(C)noc1-c1ccccc1Cl 6.54%
Cc1ccc2nc(NC(C)(C)CO)nc(-c3ccccc3)c2c1 120%
N[C@@H]1CC[C@H](C(=O)N2CCN(CCCOc3ccc(F)cc3)CC2)C1 -4.43%
COc1ccc(CC(=O)Nc2ccc(C(=O)NC(C)(C)C)cc2)cc1 5.55%
C=CCNC(=O)c1cn2c(n1)CN(C(=O)c1ccccc1F)CC2 14.7% [at 149 µM]
CC(NC(=O)c1ccc(F)cc1)C12CC3CC(CC(C3)C1)C2 (stereo not given) 14.3%
CCNC(=O)NC(=O)CN1CCCC(c2nc3ccccc3o2)C1 (stereo not given) 2.2%
Cc1ccc(CNC(=O)c2cc(=O)c3ccc(C)c(C)c3o2)cc1 13.1%
COc1ccc(CNC(=O)NCC(=O)N2CCCCCCNC(=O)CC2c2ccccc2)cc1 (stereo not given) 10.8%
Cc1ccc(S(=O)(=O)NC(=O)c2cccc(C)c2)cc1 -7.21%
Cn1c(Oc2cccc(Cl)c2)nc2c1c(=O)n(Cc1ccc(F)cc1)c(=O)n2C 4.11%
COc1cccc(-c2cc(C3CCN(C(=O)Nc4ccccc4Cl)CC3)[nH]n2)c1 -21.3%
Fc1ccc(Cc2nc3nccc(-c4cc5ccccc5o4)n3n2)cc1 -345%
CCNC(=O)[C@@H]1CCCN1[C@@H](C(=O)NC)c1ccccc1OC -6.62% [at 86.2 µM]
COc1ccc(C(=O)N2CCc3nc(C(C)C)nc(-c4ccc(Cl)cc4)c3CC2)cc1 -3.56% [at 115 µM]
Cc1nn(CC(=O)NC(C)(C)C)c(C)c1S(=O)(=O)N1CCCC(C(=O)N2CCC(C)CC2)C1 (stereo not given) 16.9%
COc1ccccc1C(=O)Nc1ccnn1C1CCN(Cc2cnn(C)c2)CC1 9.36%
O=C(CSc1ncc(-c2ccc(Cl)cc2)o1)Nc1ccc(F)cc1 5.5%
Cc1cc2ccccc2n1CCNC(=O)c1ccc(F)cc1 -23.6%
CN(C)C(=O)CN1C(=O)c2ccccc2C1c1cn(C)c2ccccc12 (stereo not given) 4.47%
CCOC(=O)N1CCC(NC(=O)CS(=O)Cc2nc(-c3ccccc3F)oc2C)CC1 (stereo not given) 4.01%
N#CC1(NC(=O)COC(=O)CCN=C2NS(=O)(=O)c3ccccc32)CCCCC1 6.37%
CCCn1nc(C(=O)OCC(=O)N2CCc3ccccc32)c2ccccc2c1=O 24.1%
Oc1c(C=Nc2ccc(F)c(Cl)c2)ccc2ccccc12 11.3%
N#Cc1c(N)n[nH]c1CCCNc1ncnc2c1oc1ccccc12 -1.15%
COc1cccc(C(=O)Oc2ccc(C3(c4ccc(OC(=O)c5cccc(OC)c5)cc4)OC(=O)c4ccccc43)cc2)c1 15.9%
Cc1cc(NC(=O)COc2c(CO)cc(F)cc2CO)ccc1Br -18.6%
O=C(c1ccoc1)N1CCC(Oc2ncccc2C(=O)N2CCOCC2)C1 (stereo not given) -12.4%
CCS(=O)(=O)N1CCC(NS(=O)(=O)c2ccsc2C(=O)OC)CC1 -5.24%
C=CCOc1cccc(NC(=O)c2ccccc2Cl)c1 17.9%
COCCn1ccc2cc(C(=O)Nc3ccc4c(c3)C(=O)N3CCC[C@H]3C(=O)N4)ccc21 9.94%
O=C(O)COc1ccc2c(=O)c(Oc3ccc(Cl)cc3)coc2c1 -20.5%
Cc1nccnc1N1CCC(c2nnc(CN3CCCC3)n2C)CC1 9.79%
O=c1cc(N2CCOCC2)oc2c(Nc3cccc(Cl)c3)nccc12 -13.9% [at 86.2 µM]
CC(=O)Nc1ccc(S(=O)(=O)Nc2c(NC3CCCC3)c3ccccc3oc2=O)cc1 13.6%
COc1ccc(OC2CN(CC3CCCCC3)C2)cc1 27.3% [at 149 µM]

Potency, active:
Cc1cn2nc(C(=O)NCc3ccc(F)cc3)cc2c(N2CCCC2)n1 25.1 µM
c1cc(N2CCOCC2)ccc1-c1cc(-c2cn[nH]c2)c2cncn2c1 28.2 µM
COc1ccccc1-c1cc(C(=O)NCc2cnn(C)c2)c2c(c1)N(C)CCO2 28.2 µM
O=C(c1ccc2cc[nH]c2c1)N1CCN(Cc2cnc[nH]2)CC(O)C1 (stereo not given) 25.1 µM
Cc1cc(CNC(=O)c2ccc(-c3ccccc3Cl)o2)n(C)n1 20 µM
CN(C)C[C@@H]1CN(Cc2ccccn2)C[C@H]1NC(=O)c1ccc2cc[nH]c2c1 28.2 µM
COc1ccc(C(=O)NCc2nnc3cc(-c4nc(C)no4)ccn23)cc1 25.1 µM
c1cc(-c2ccc3c(c2)OCCCO3)n2ncnc2n1 15.8 µM
COc1ccccc1C(=O)N1CCC2(CC1)CC(=O)c1ccccc1O2 31.6 µM
COc1ccc(-c2ccnc(-c3nnc(C)n3C3CCN(C)CC3)c2)cc1OC 31.6 µM
Cc1nnn2c(C(=O)NC3CC3)cccc12 35.5 µM
